# Out of some 310,000 compounds screened, about 14,000 (4.5%) showed an effect of 50% or more. Effects have a minus sign here. The entries come from a sample that favours strong results as a whole.
# Target: human ether-à-go-go-related gene (hERG) potassium channel (human, UniProt Q12809)
# Test: primary screen, population patch clamp on CHO cells stably expressing hERG; higher = less effect of the substance
# 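Further: peak tail current of the secondary pulse compared with the same well before compound.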
# Sequence of human ether-à-go-go-related gene (hERG) potassium channel (Q12809 whole entry, looked up): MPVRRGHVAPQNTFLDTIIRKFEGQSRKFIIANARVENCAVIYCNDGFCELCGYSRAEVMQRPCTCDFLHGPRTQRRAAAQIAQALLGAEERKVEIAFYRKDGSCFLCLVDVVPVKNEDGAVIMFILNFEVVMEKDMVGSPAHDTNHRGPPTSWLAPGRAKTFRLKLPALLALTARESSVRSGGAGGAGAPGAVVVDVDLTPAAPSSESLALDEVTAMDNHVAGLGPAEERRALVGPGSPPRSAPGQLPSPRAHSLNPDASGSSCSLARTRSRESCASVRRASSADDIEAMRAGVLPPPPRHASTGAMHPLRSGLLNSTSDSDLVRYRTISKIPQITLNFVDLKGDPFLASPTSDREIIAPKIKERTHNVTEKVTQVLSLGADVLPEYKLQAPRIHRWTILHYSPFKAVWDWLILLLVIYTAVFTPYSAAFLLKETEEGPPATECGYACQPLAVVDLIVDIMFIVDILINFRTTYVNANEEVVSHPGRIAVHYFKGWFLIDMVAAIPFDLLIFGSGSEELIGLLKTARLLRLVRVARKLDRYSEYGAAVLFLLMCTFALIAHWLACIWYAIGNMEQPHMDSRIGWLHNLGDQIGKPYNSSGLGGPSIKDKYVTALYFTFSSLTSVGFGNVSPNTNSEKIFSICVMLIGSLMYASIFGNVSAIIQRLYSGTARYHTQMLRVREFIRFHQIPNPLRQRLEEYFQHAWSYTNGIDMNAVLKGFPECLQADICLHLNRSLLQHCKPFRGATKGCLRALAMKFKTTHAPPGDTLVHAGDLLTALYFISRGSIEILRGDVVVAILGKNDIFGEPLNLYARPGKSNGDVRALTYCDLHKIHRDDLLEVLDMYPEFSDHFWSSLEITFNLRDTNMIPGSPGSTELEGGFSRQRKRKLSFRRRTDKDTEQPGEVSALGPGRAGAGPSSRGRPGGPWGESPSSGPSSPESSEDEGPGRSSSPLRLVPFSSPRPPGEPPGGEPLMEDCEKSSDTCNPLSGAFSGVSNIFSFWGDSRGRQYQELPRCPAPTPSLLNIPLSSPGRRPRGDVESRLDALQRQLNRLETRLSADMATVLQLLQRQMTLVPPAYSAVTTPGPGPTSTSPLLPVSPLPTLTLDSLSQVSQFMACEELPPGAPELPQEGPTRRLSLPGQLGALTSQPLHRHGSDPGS
row,SMILES,"hERG current change (%, negative = inhibition) at 10uM"
1,O=C1CN=C(c2ccccc2)c2cc(Br)ccc2N1Cc1cc(=O)n2ccccc2n1,-51.7%
2,CN(CC1CCN(CCc2cccc(C(F)(F)F)c2)CC1)C(=O)c1ccc(F)cc1F,-69.9%
3,COCCN=C1Sc2nc3ccc(C)cc3cc2CN1Cc1cccs1,-11.1%
4,O=C1C=C(c2cccc3c2oc2ccccc23)CCC1,-2.35%
5,COCCN1C(=O)N(c2ccccc2)C(=O)C1CC(=O)Nc1cc(OC)cc(OC)c1 (stereo not shown),14%
6,CCCNC(=O)OCc1cccnc1Sc1ccc(C)cc1,-30%
7,COc1ccc2nc(N(CCN(C)C)C(=O)/C=C/c3cccs3)sc2c1.Cl,-55.1%
8,COc1ccc(C(=O)CNc2ccccc2C#N)cc1,28.1%
9,CCCC(=O)Nc1cccc(NC(=O)c2ccc([N+](=O)[O-])cc2Cl)c1,-14.5%
10,Cc1ccc(C(=O)N/C(=C\c2cn(S(=O)(=O)N(C)C)c3ccccc23)C(=O)NCCCn2ccnc2)cc1,-28.6%
11,O=C(c1cccc(S(=O)(=O)N2CCN(c3ccccc3)CC2)c1)N1CCCCCCC1,-33.4%
12,COc1ccccc1C(=O)Nc1ccnn1C1CCN(Cc2csc(C(C)=O)c2)CC1,-72.9%
13,COc1ccc(C(O)(CCc2ccccc2)CCN2CCCCC2)cc1.Cl (stereo not shown),-17.5%
14,COc1cc(OC)cc(C(=O)OCCCOC(=O)c2cc(OC)cc(OC)c2)c1,24.6%
15,Cc1nn(-c2ccccc2)c(C)c1/C=N/NC(=O)CSc1nnc(SCc2cccc3ccccc23)s1,6.33%
16,COc1ccc(CCN(C(=O)c2snc(C(N)=O)c2N)C(C)C(=O)NC2CCCCC2)cc1OC (stereo not shown),-13.9%
17,CCCOc1ccc(C(=O)NNC(=S)NC(=O)c2ccccc2)cc1,23.4%
18,CN(C)c1ccc(C(CNC(=O)Cc2cccc3ccccc23)N(C)C)cc1 (stereo not shown),-32.8%
19,COc1ccc(/C=C/C(=O)NCC(=O)N/N=C/c2cccnc2)cc1,-14.9%
20,Cc1cc(OCC(=O)NCc2ccncc2)c2c3c(c(=O)oc2c1)CCCC3,-62.2%
21,O=C1CCCC(O)=C1N=Nc1c(Cl)cc(Cl)cc1Cl,7.14%
22,O=C(O)c1cccc(S(=O)(=O)N2CCCC(c3nc4c(nnn4Cc4ccc(F)cc4)c(=O)[nH]3)C2)c1 (stereo not shown),-15.3%

row,SMILES,"hERG current change (%, negative = inhibition) at 10uM"
1,CCCCn1c2c(c(=O)n(C)c1=O)C(CC(=O)OCC(=O)Nc1cccc(C(F)(F)F)c1)C(=O)N2 (stereo not shown),-5.56%
2,Cc1cc(C)cc(NC(=O)C(NCC2CCCO2)c2ccccc2)c1.O=C(O)C(=O)O (stereo not shown),-35.5%
3,O=C(CSc1nnc(C2COc3ccccc3O2)o1)N1CCN(c2ccccc2)CC1 (stereo not shown),8.03%
4,COc1ccc(C(=O)N/N=C/c2ccc(OC)c(COc3ccc(F)cc3F)c2)cc1,3.74%
5,COC(=O)Nc1ccc(S(=O)(=O)N(CCO)CC(F)(F)C(F)F)cc1,18.3%
6,Cl.Clc1ccccc1CNC1CN2CCC1CC2 (stereo not shown),-3.27%
7,Cc1nc(N2CCN(C(=O)COc3ccccc3)CC2)c2c(C)c(C)sc2n1.Cl,-69.3%
8,C=CCOc1ccc(Br)cc1CNCCO.Cl,0.469%
9,O=C(CN1CCCCCC1)Nc1ccc(Cl)cn1,1.45%
10,Cc1ccc(C)c(N2CCN(c3ccncc3N)CC2)c1,-47.8%
11,O=C(Cn1nc(Cc2cccnc2)c2ccccc2c1=O)N1CCN(c2ccccn2)CC1,-23.1%
12,N#CC1=C(N)Nc2ncnn2C1c1ccccc1 (stereo not shown),10.6%
13,CCn1c(CSc2ncn[nH]2)nc2cc(C(=O)O)ccc21,-4.97%
14,CCC(CO)NCC(O)COCc1ccc2c(c1)OCO2 (stereo not shown),10.1%
15,COc1ccc(NC(=S)N2CCN(c3ccccn3)CC2)cc1,-0.967%
16,COCCCN(C(=S)Nc1cc(Cl)cc(Cl)c1)C(C)c1ccncc1 (stereo not shown),-70.6%
17,CNCCCOc1ccc(Cl)cc1C(C)(C)C.O=C(O)C(=O)O,-20.6%
18,Brc1cccc(OCCN2CCOCC2)c1.O=C(O)C(=O)O,19%
19,COCCC(=O)N1CCCC(C(=O)c2ccccc2SC)C1 (stereo not shown),13.1%
20,CCOc1ccc(C(C)NC(=O)c2ccc3c(c2)NC(=O)C(C)S3)cc1OCC (stereo not shown),1.73%
21,O=C(C1CCN(c2nc(-c3ccccc3)nc3c2CCC3)CC1)N1CCCC1,-35.8%
